Results taken from PubChem BioAssay (NCATS).
Results filed as inconclusive are left out. A call without a number means that no potency is given here. Active and inactive are the calls of the source. Calls follow the shape of the dose curve; as a rule, active = well fitted inhibition curve with a large enough effect; inconclusive = small, poorly fitted or top-dose-only effect; inactive = flat fitted curve, though single readings scatter. Where a SMILES comes first, the peptide text is derived from it.

biological target: Glutathione peroxidase 1 (Homo sapiens) (UniProt P07203); test: Primary qHTS Assay for Inhibitors of Recombinant Selenoprotein Glutathione Peroxidase 1 (GPX1) (AID 1845191); details: recombinant GPX1, GR-coupled NADPH fluorescence, 15 min; series mostly up to 27.7 µM; also: nearly all actives have a fitted effect of over 65% in size
How it was run: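 Recombinant GPX1 (10 nM final) was preincubated with compound for 30 min at room temperature, then reacted with 1 mM GSH, 0.5 mM CHP, 0.5 mM NADPH and 100 nM glutathione reductase; NADPH fluorescence (340/450 nm) was read at 0 and 15 min.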

Sequence of Glutathione peroxidase 1 (Homo sapiens) (P07203 whole entry, looked up): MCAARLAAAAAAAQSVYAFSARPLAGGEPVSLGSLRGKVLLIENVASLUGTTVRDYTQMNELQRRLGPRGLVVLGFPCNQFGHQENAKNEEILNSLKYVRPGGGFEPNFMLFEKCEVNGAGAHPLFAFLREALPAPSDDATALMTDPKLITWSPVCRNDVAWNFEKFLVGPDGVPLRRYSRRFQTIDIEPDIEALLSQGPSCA

Question: How did the Potency turn out when CC1=CC(=O)CC(C)(C)C1CO[C@@H]1O[C@H](CO)[C@@H](O)[C@H](O)[C@H]1O (some centres not stated) was run?
Answer: inactive

Question: Which Potency does the source give for COC(=O)C1C(c2ccc(O)cc2)C(C(=O)O)C1c1ccc(O)cc1 (configuration not stated) here?
Answer: inactive

Question: For C=C1CCC2[C@@](C)(C(=O)O)CCC[C@@]2(C)[C@@H]1CCc1ccoc1 (some centres not stated), which Potency is on record?
Answer: inactive

Question: For O=C(O)c1ccncc1Nc1nn(CCN2CCC(F)(F)CC2)c2ccc(F)cc12, which Potency is on record?
Answer: inactive

Question: Which Potency does the source give for CC1CC2(O)OC(=O)C3=C2C(CCC3)[C@@]12C[C@@H](c1ccoc1)OC2=O (some centres not stated) here?
Answer: inactive

Question: CC1CCC2C(C)(C)C(O)C(O)CC2(C)C12Cc1c(O)cc(CO)c(C=O)c1O2 (configuration not stated) was tested. Which Potency did it give?
Answer: inactive

Question: Which Potency does the source give for C=C1CCC[C@]2(C)CC[C@@](O)(C(=C)C(=O)O)C[C@@H]12 here?
Answer: inactive

Question: With N[C@@H](CCNCc1ccc(Cl)cc1)C(=O)N1CCCCC1 as the compound, how does the Potency read?
Answer: inactive

Question: Which Potency does the source give for C=C1CCC2C(C)(C(=O)OC)CCCC2(C)C1CCC1=CCOC1=O (configuration not stated) here?
Answer: inactive

Question: How did the Potency turn out when CC1(C)CC[C@]2(C(=O)O[C@@H]3O[C@H](CO[C@@H]4O[C@H](CO)[C@@H](O)[C@H](O)[C@H]4O)[C@@H](O)[C@H](O[C@@H]4O[C@H](CO)[C@@H](O)[C@H](O)[C@H]4O)[C@H]3O)CC[C@]3(C)C(=CCC4[C@@]5(C)CC[C@H](O[C@@H]6OC[C@@H](O)[C@H](O)[C@H]6O)[C@@](C)(C(=O)O)C5CC[C@]43C)[C@@H]2C1 (some centres not stated) was run?
Answer: inactive

Question: How did the Potency turn out when COc1ccc(C(=O)CC(=O)O)c2c1C=CC(C)(C)O2 was run?
Answer: inactive

Question: With COC1OC(OC)C(O)(CCC2(C)C(C)CCC3(C)C2CC(O)C(O)C32CO2)C1O (configuration not stated) as the compound, how does the Potency read?
Answer: inactive

Question: With O=C(O)[C@H]1Cc2ccccc2CN1 as the compound, how does the outcome read?
Answer: inactive [at 4.49 µM]

Question: For OC[C@H]1O[C@@H](OCCc2ccccc2)[C@H](O)[C@@H](O)[C@@H]1O, which Potency is on record?
Answer: inactive

Question: How did the Potency turn out when COC(=O)c1ccc(OC)cc1O[C@@H]1O[C@H](CO[C@@H]2OC[C@@H](O)[C@H](O)[C@H]2O)[C@@H](O)[C@H](O)[C@H]1O was run?
Answer: inactive

Question: CC1(C)C(=O)CCC2(C)C1C(O)C=C1COC(=O)C12O (configuration not stated) was tested. Which Potency did it give?
Answer: inactive

Question: With Cn1cc(Nc2cnccc2C(=O)O)c2cccnc21 as the compound, how does the Potency read?
Answer: inactive

Question: C[C@H]1[C@H](C)CC[C@]2(C(=O)O)CC[C@]3(C)C(=CCC4[C@@]5(C)C[C@@H](O)[C@H](O)C(C)(C)C5CC[C@]43C)[C@H]12 (some centres not stated) was tested. Which Potency did it give?
Answer: inactive

Question: Which Potency does the source give for C/C(=C/CO)CC[C@H]1[C@]2(C)C[C@H](O)CC(C)(C)[C@H]2CC[C@]1(C)O here?
Answer: inactive

Question: Which Potency does the source give for CSCC[C@H](NC(=O)[C@H](CO)NC(=O)[C@H](CCC(=O)O)NC(C)=O)C(=O)N[C@H](C=O)CC(=O)O (Ac-ESMD-aldehyde) here?
Answer: inactive

Question: How did the Potency turn out when CCCO[C@@H]1O[C@H](CO)[C@@H](O)[C@H](O)[C@H]1O[C@@H]1OC[C@@H](O)[C@H](O)[C@H]1O was run?
Answer: inactive

Question: For O=C(O)CCc1cccc(O)c1O[C@@H]1O[C@H](CO)[C@@H](O)[C@H](O)[C@H]1O, which Potency is on record?
Answer: inactive

Question: Which Potency does the source give for COCc1c(O)c(C(=O)O)c(C)c2c1OC(=O)c1c(C)cc(O)c(CO)c1O2 here?
Answer: inactive

Question: How did the Potency turn out when CCC(C)/C=C(C)/C=C/C1=CC2=C(Cl)C(=O)C(C)(OC(C)=O)C(=O)C2=CN1C(CCC(=O)O)C(=O)O (configuration not stated) was run?
Answer: inactive

Question: Which Potency does the source give for C=C[C@@]1(C)CCC2=C([C@H]1OC(C)=O)[C@H](OC(C)=O)CC1[C@](C)(C(=O)OC)CC[C@H](OC(C)=O)[C@]21C (some centres not stated) here?
Answer: inactive

Question: COC1CC(O[C@H]2CC[C@@]3(C)C(=CC[C@]4(O)C3[C@H](O)[C@@H](O)[C@]3(C)[C@@H]([C@H](C)O)CC[C@@]34O)C2)OC(C)C1OC1CC(OC)C(OC2CC(OC)C(OC3OC(C)C(OC4OC(CO)C(O)C(O)C4O)C(OC)C3O)C(C)O2)C(C)O1 (some centres not stated) was tested. Which Potency did it give?
Answer: inactive

Question: Which Potency does the source give for C/C=C/C=C/C=C/C(=O)N(C)C(C(=O)NC(C)C(=O)N1CCCC1C(N)=O)C(C)C (configuration not stated) here?
Answer: inactive

Question: For C/C=C/C=C/C(O)=C1/C(=O)[C@]2(C)C(=O)[C@@](C)(O)[C@H]1[C@H]([C@@]1(C)OC(=O)C(C)=C1O)[C@H]2C(=O)CC/C=C/C, which Potency is on record?
Answer: inactive

Question: With COc1ccc(CC(NC(C)=O)C(=O)O)cc1 (configuration not stated) as the compound, how does the Potency read?
Answer: inactive

Question: For CC(=O)OC[C@]12[C@H](OC(C)=O)[C@H](OC(=O)c3ccccc3)[C@@H]3[C@@H](OC(C)=O)[C@]1(OC3(C)C)[C@H](C)C[C@H](OC(=O)c1ccccc1)[C@@H]2OC(=O)c1ccccc1, which Potency is on record?
Answer: inactive

Question: Which Potency does the source give for C/C(=C\CCC(C)C1CC(O)C2(C)C3CCC4C(C)(C)C(OC5OCC(O)C(O)C5O)CCC45CC35CC(O)C12C)C(=O)O (configuration not stated) here?
Answer: inactive

Question: How did the Potency turn out when COc1cccc(C(=O)NCCNc2nc3cc(C)cc(C)c3cc2C#N)c1 was run?
Answer: inactive
